Rows were chosen to be rich in hits. Some 19% of all compounds tested hit in one or more screens of this group.
HT1080 IDH1KD tx: toxicity to HT-1080 IDH1 knockdown cells (counter line); HT-1080 IDH1 knockdown viability, ATP luminescence, 48 h; Potency, µM (series often up to 46.1 µM), without a hit: at the highest dose activity, negative = toxicity, usual class: cytotoxic; actives 2% (n = 360,000);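 further: potency means the concentration at half of the fitted maximal effect; 0% = DMSO wells and -100% = cell-free medium wells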
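Assay cells: HT-1080 with IDH1 knockdown, 750 per well, RPMI/5% FBS. Exposure: 48 h at 37 °C following 2 h pre-incubation. Read: CellTiter-Glo luminescence; fitted concentration-response, curve class assigned.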
DT40 TDP1 no CPT: qHTS for Inhibitors of human tyrosyl-DNA phosphodiesterase 1 (TDP1): qHTS in cells in absence of CPT. DT40 Tdp1-/- hTDP1 cells, no CPT, ATP luminescence, 48 h. Potency, µM (series often up to 46.2 µM), for inactives: at the highest dose activity change, negative = growth inhibition, hits mostly inhibitors. actives 15% (n = 420,000). AID 686978, 2013; further: potency means the concentration at half of the fitted maximal effect; nearly all actives have a fitted effect of over 55% in size
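Growth kinetics read by CellTiter-Glo luminescence after ≥48 hr at 37 °C. Cells: DT40 Tdp1-/- stably carrying human TDP1, 400 per well, compound exposure in the absence of CPT (DMSO vehicle).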
TDP1 cell CPT: DT40-hTDP1 cell growth loss with CPT. chicken DT40 Tdp1-/-;hTDP1 cells + 20 nM CPT, ATP luminescence, 48 h. Potency, µM (titrated, usually from 46.2 µM), without a hit: at the highest dose activity change, negative = growth inhibition, most hits filed as inhibitors. actives 12% (n = 420,000). AID 686979; further: potency means the concentration at half of the fitted maximal effect; nearly all actives have a fitted effect of over 55% in size
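Chicken DT40 Tdp1-/- cells complemented with human TDP1, 400 cells/well, exposed to compounds plus 20 nM camptothecin for at least 48 h at 37 C; viability read as ATP content by CellTiter-Glo luminescence.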
HT1080-NT tox: kills 2HG-producing HT-1080-NT fibrosarcoma cells. Potency, µM (doses to about 46.1 µM), for inactives: top-dose activity, negative = less viability, most hits filed as cytotoxic. HT-1080-NT fibrosarcoma viability, CellTiter-Glo ATP luminescence, 48 h. actives 1.6% (n = 360,000). AID 686970;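 further: NT is the 2HG producing partner of a matched IDH1 knockdown line; potency means the concentration at half of the fitted maximal effect; 0% = DMSO-treated cells and -100% = media-only wells without cells; nearly all actives have a fitted effect of over 55% in size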
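Viability of the 2HG-overproducing fibrosarcoma line after 48 hours of compound exposure at 37 degrees C was determined by luminescence with CellTiter-Glo, and concentration-effect curves were then fitted and categorized.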
IL-1B inflam inh: inhibitors of inflammasome signaling (IL-1 beta secretion); AID 743279; THP-1 LPS/ATP IL-1B secretion, AlphaLISA, 16 h; stronger effect = lower value; actives 4.7% (n = 360,000); activity change, % at 57.5 µM; in the data active means activity change below about -50%; inconclusive means mostly about -30% to -49%
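Secreted IL-1B measured by AlphaLISA bead assay after 16 h compound exposure of THP-1 cells; compounds (final up to 57.5 uM) added 1 h before LPS (250 ng/mL) and ATP (1.25 mM) stimulation; lower signal means less secretion.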
Starred values were filed as active, the others as inactive; ? = inconclusive; · = not tested or not shown; ! = repeats disagree. Unless noted, the call rests on the fitted dose curve; in most records, active means well fitted curve in the direction sought with a large enough effect; inconclusive means small, poorly fitted or top-dose-only effect, or another doubt; inactive means no such curve, though single readings can be large; an effect the other way counts as inactive or inconclusive. Unless noted, on the % scale 0 is the no-effect control and ±100 the full control effect.

SMILES	HT1080 IDH1KD tx	DT40 TDP1 no CPT	TDP1 cell CPT	HT1080-NT tox	IL-1B inflam inh
O=c1[nH]c(=S)[nH]c(O)c1/C=C1/C=c2ccccc2=N1	?	8.2µM*	7.31µM*	?	-99.3*
COc1ccc(OC(=O)Nc2ccc([N+](=O)[O-])cc2OC)cc1	?	?	-29.2%	?	-3.6
CC(C)CCC[C@@H](C)[C@H]1CC[C@H]2[C@@H]3C(=O)C=C4C[C@@H](O)CC[C@]4(C)[C@H]3CC[C@]12C	1.5%	?	?	20.5%	18.6
COc1ccccc1-n1c(-c2ccccc2Cl)nc2ccccc2c1=O	0.4%	14.6µM*	?	1.1%	0.0
CCCCc1cc(=O)oc2cc(OCC(=O)N3C[C@H]4C[C@@H](C3)c3cccc(=O)n3C4)c(Cl)cc12	-1.0%	?	?	-3.8%	-12.0
O=C(NCc1ccccc1)c1cccc(Nc2nc3ccccc3n3nnnc23)c1	·	14.6µM*	20.6µM*	·	·
O=C1NC(=O)C2(Cc3ccccc3N3CCCC32)C(=O)N1Cc1ccccc1 (centres undefined)	-6.8%	23.1µM*	?	0.1%	19.3
COC(=O)C1=C(c2ccc(OCc3ccccc3)cc2)C[C@@H]2CC[C@H]1N2C	-10.3%	23.1µM*	16.4µM*	-11.2%	-13.9
C=C(Cl)CSC(=S)N(CC)CC	?	3.26µM*	5.17µM*	?	5.8
C(=C/c1ccccc1)/CN1CCN(CCOC(c2ccccc2)c2ccccc2)CC1	·	11.9µM*	6.68µM*	·	·
CC(C)(C#CC(=O)O)OOC(c1ccccc1)(c1ccccc1)c1ccccc1	2.0%	-13.9%	-2.0%	-12.5%	-21.3
Cn1c(O)c(C=NCCN2CCN(C(=O)Nc3ccccc3)CC2)c(=O)n(C)c1=O	16.0%	2.2%	-1.2%	14.8%	·
CN(CC(=O)Nc1cccc(F)c1)CC(=O)Nc1cccc(S(=O)(=O)N(C)c2ccccc2)c1	-8.2%	23.1µM*	23.1µM*	-4.6%	-78.8*
CCOC(=O)/C=C(C)/C=C/C[C@@H](C)CCCC(C)C	·	5.2%	-7.9%	·	·
O=C1NC(=O)N(Cc2ccco2)C(=O)/C1=C/c1ccc(-c2cccc([N+](=O)[O-])c2)o1	0.4%	?	18.4µM*	0.7%	?
COc1cccc(N2C(=O)/C(=C/c3ccc(C)o3)C(=O)NC2=S)c1	-2.9%	14.6µM*	14.6µM*	-1.1%	4.8
CC(C)[C@H]1C(=O)N2CCC[C@H]2[C@]2(O)O[C@](NC(=O)[C@@H]3C[C@@H]4c5cccc6[nH]cc(c56)C[C@H]4N(C)C3)(C(C)C)C(=O)N12	·	18.8µM*	?	·	·
Cc1ccc(OP(N)(=O)Oc2ccc(C)cc2)cc1	15.3%	3.4%	14.6%	9.0%	-17.0
CCOC(=O)[C@]12Cc3ccccc3[C@H]1N(Cc1ccccc1)C(=O)c1ccccc12	6.6%	?	?	10.1%	-7.0
CCCc1cc(=O)oc2cc(OCC(=O)N3C[C@H]4C[C@@H](C3)c3cccc(=O)n3C4)ccc12	3.9%	-5.8%	-1.4%	7.3%	-9.6
COC(=O)C1=C(c2ccc(OCc3ccccc3)c(F)c2)C[C@@H]2CC[C@H]1N2C	-0.2%	23.1µM*	?	-19.5%	-25.3
CCN(CC)C(C)C(=O)c1ccccc1 (centres undefined)	·	3.5%	0.7%	·	·
Cc1ccc(-n2nc(C)c3c2NC(=O)CSC3c2ccc(O)cc2)cc1Cl (centres undefined)	·	?	-25.7%	·	·
Nc1nonc1C(=O)N/N=C/c1ccc([N+](=O)[O-])o1	18.4µM*	9.2µM*	7.31µM*	?	-87.2*
CC(C)NCC(O)COc1cccc2[nH]ccc12 (centres undefined)	·	-18.5%	?	·	·
Cc1ccc(N2C(=O)NC(=O)/C(=C\c3cc(C)n(-c4sc5c(c4C#N)CCCC5)c3C)C2=O)cc1	?	?	?	?	-84.4*
CCc1ccc(-n2nc(C)c3c2NC(=O)CSC3c2ccccc2C)cc1 (centres undefined)	·	18.4µM*	?	·	·

Screening data as filed in PubChem BioAssay.
